MITF inh = blocks human microphthalmia-associated transcription factor; AlphaScreen MITF homodimerization, bead proximity signal; inhibition, % at 2.6 µM; 650,000 tested, 0.91% active; AID 1259374; in the data active = inhibition above about 50%
Target sequence (O75030 whole entry, looked up): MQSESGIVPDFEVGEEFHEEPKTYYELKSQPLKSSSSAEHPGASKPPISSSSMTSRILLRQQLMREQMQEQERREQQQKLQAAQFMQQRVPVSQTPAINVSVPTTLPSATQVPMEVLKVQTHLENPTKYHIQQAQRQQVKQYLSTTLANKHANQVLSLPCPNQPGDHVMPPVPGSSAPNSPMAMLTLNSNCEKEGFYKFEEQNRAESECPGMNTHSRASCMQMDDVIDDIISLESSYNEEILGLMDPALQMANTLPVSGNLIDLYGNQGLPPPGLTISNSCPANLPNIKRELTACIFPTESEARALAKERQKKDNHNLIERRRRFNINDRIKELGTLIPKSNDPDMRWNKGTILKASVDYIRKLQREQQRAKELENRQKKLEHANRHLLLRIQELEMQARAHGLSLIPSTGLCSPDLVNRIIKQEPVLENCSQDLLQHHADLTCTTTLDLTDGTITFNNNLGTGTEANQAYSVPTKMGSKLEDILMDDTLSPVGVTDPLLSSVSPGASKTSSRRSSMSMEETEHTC
FBW7 act = activators of human E3 ligase FBW7; AID 1259310; AlphaScreen FBW7–phospho-cyclin E peptide binding, activator screen; 650,000 tested, 0.13% active; normalized activity (activation), % at 26.1 µM; in the data active = normalized activity above about 1.9%;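 note: purified mutant Fbw7 with reduced substrate affinity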
GPR151 activ = human GPR151 activation; 650,000 tested, 1% active; Q8TDV0; activation, % at 11.2 µM; PathHunter beta-arrestin GPR151 cells, luminescence; AID 1508602; in the data active = activation above about 4.9%
TEAD-YAP block = TEAD-YAP interaction inhibition; inhibition, % at 9.12 µM; HEK-TIYL cells, TEAD-Gal4/YAP UAS-luciferase luminescence; AID 1259422; 640,000 tested, 1.4% active; in the data active = inhibition above about 32%
Hits are given with their value; – = inactive; ! = not confirmed by another sample. The list is not random: actives were taken first. Their share in the collection is about 3.4%.

SMILES	MITF inh	FBW7 act	GPR151 activ	TEAD-YAP block
Cc1cccc(-n2nc3c(c2NC(=O)c2ccc(Br)o2)CS(=O)C3)c1C (stereo not given)	–	–	–	–
CCC(=O)NC(c1ccc([N+](=O)[O-])cc1)c1ccc2cccnc2c1O (stereo not given)	–	–	–	85
c1ccc(-c2cc(NC3CC3)nc(-c3ccccn3)n2)cc1	–	–	–	92
N#CS/C=C/C(=O)c1ccccc1	–	–	–	52
CCOC(=O)c1ccc(S(=O)(=O)NNC(N)=O)cc1	–	–	–	–
O=C(N1CCN(C(c2ccccc2)c2ccccc2)CC1)C12CC3CC(CC(C3)C1)C2	–	–	–	–
CN(C)c1ccc(CN2CCN(c3ncccn3)CC2)cc1	–	–	–	–
O=C(Nc1ccc2[nH]ncc2c1)c1cc(O[C@H]2CCNC2)ccn1	–	–	–	43
O=C(Nc1ccc(Br)cc1C(=O)O)c1ccc([N+](=O)[O-])cc1	–	–	–	–
CCOc1cccc(C2CC(c3cccc(OC)c3)=NC(c3ccc(C(=O)OC)cc3)N2)c1O (stereo not given)	–	–	–	–
Cc1cc(C)c2c(N)c(C(=O)Nc3ccccc3)sc2n1	–	–	–	–
Cc1ccccc1C1C(C#N)=C(N)N(N(C)C)C2=C1C(=O)CC(c1ccccc1)C2 (stereo not given)	–	–	–	64
S=C(Nc1ccc2c(c1)OCO2)Nc1ccc2c(c1)OCO2	–	–	–	–
CC(O)C12c3ccccc3C(c3ccccc31)C1C(=O)N(c3ccccc3F)C(=O)C12 (stereo not given)	–	2.2	–	–
c1cnc(N2CCN(Cc3c[nH]c4ccccc34)CC2)nc1	–	–	–	–
CC[C@H](C)[C@@H]1NC(=O)[C@H]2CN(C(=O)Oc3ccc(F)cc3)CCN2C1=O	–	–	–	–
COc1ccc(CCNc2nc(-c3c(C)noc3C)ncc2C)cc1	–	–	–	41
CC1CC(C)CN(S(=O)(=O)c2ccc(F)c(C(=O)Nc3ccc(F)c(F)c3)c2)C1 (stereo not given)	–	–	–	–
COc1ccc(CCNC(=O)C2OC3OC(C)(C)OC3C3OC(C)(C)OC23)cc1 (stereo not given)	–	–	–	–
CCCCC(=O)Nc1ccc(C(=O)Nc2ccccc2C(=O)NC(C)(C)C)cc1	–	–	–	–
CNc1c(-c2nc(-c3ccc(OC)cc3)n[nH]2)nnn1Cc1ccccc1Cl	–	–	–	46
COc1ccc(/C=C/C(=O)Nc2ccc(S(=O)(=O)N(C)Cc3ccccc3)cc2)cc1	–	–	–	43
COc1ccc(CN2Cc3cc(C)ccc3OC(C)C2)cc1O (stereo not given)	–	–	–	55
COCCN1C(=O)/C(=C\c2ccccc2F)C(C(=O)OC)=C1C	–	–	–	–
COc1nc(Nc2ccc(NC(C)=O)cc2)nc(-c2ccc(C(=O)NC3CC3)cc2)n1	–	–	–	–
SMILES	MITF inh	FBW7 act	GPR151 activ	TEAD-YAP block
COC(=O)c1ccc(C(=O)OC)c(NS(=O)(=O)c2cc(Cl)ccc2Cl)c1	–	–	–	–
O=C(N/N=C/c1cc(Cl)cc(Br)c1O)c1ccccc1O	–	–	–	57
COc1ccccc1NC(=O)CSc1nnc(-c2ccncc2)n1-c1ccccc1C	–	–	–	62
CCN(CC)c1ccc(C2NC(=O)c3ccccc3N2)cc1 (stereo not given)	–	–	–	79
COC(=O)c1sc(N2C(=O)C(O)=C(C(=O)c3cccs3)C2c2ccc(Cl)cc2)nc1C (stereo not given)	–	–	–	–
Cc1ccc2ccc(C(Nc3ccccn3)c3ccc(F)cc3)c(O)c2n1 (stereo not given)	–	–	–	–
O=C1C=CC2=C3c4cc(O)c(O)cc4CC3(O)COC2=C1O (stereo not given)	92	–	–	–
CC[C@@]1(O)C(=O)OCc2c1cc1n(c2=O)Cc2cc3c(CN(C)C)c(O)ccc3nc2-1	67!	–	–	–
Cc1cc(C(=O)N2CCc3ccccc32)n(-c2ccccc2)n1	–	–	–	35
O=c1/c(=C/c2ccc(O)c(Cl)c2)sc2nc3ccccc3n12	–	–	–	53
CCN1C(=O)S/C(=C/c2cc(C)n(-c3ccc(O)cc3)c2C)C1=O	–	–	–	80.0
COc1cc(C(=O)NC(C)C)cc(OC)c1OC	–	–	–	–
CCCCCOC(=O)CSc1nc2sc3c(c2c(=O)n1-c1ccc(OC)cc1)CCCCC3	–	–	–	–
CCc1ccc(NC(=O)CN(c2ccc(OC)c(Cl)c2)S(C)(=O)=O)cc1	–	–	–	–
O=C(CC1(O)C(=O)Nc2ccccc21)c1ccc([N+](=O)[O-])cc1 (stereo not given)	–	–	–	–
COc1ccccc1C1CC(c2ccc(C(C)C)cc2)Nc2nnnn21 (stereo not given)	–	–	–	–
Cn1nc(CC(=O)Nc2ccc(Oc3ccccc3)cc2)c2ccccc2c1=O	–	–	–	40
CCCn1c(SCC(=O)Nc2cccc(C)c2C)nnc1-c1ccncc1	–	–	–	–
Cn1cc(-c2ccc3cnc(Nc4ccc(-n5cnc(N6CCOCC6)n5)cc4)nc3c2)cn1	–	–	–	96
O=C(O)c1cccnc1Nc1ccc([N+](=O)[O-])cc1	–	–	–	36
CCN1C(=O)N(CC)C2NC(=S)NNC21 (stereo not given)	–	–	–	82
CC1=NN(c2cccc(C(=O)O)c2)C(=O)/C1=C\c1cc2c(cc1Cl)OCO2	61	–	–	–
O=S(=O)(Nc1ccc2cn[nH]c2c1)c1ccc2ccccc2c1	–	–	–	–
Nc1ccc(C(=O)Nc2ccc(O)cc2)cc1	–	–	–	–
CCOc1ccc(NC(=O)COC(=O)c2cc(=O)c3ccccc3o2)cc1	–	–	–	–
SMILES	MITF inh	FBW7 act	GPR151 activ	TEAD-YAP block
COc1ccc(C)cc1Nc1c2c(nc3ncnn13)CCC2	–	–	–	38
COc1cc(C2=N/C(=C\c3ccc(N(C)C)cc3)C(=O)O2)cc(OC)c1OC	–	–	–	–
CCOC(=O)c1c(NC(=O)/C=C/C(N)=O)sc2c1CCCC2	–	–	–	43.1
COc1ccccc1NC(=O)c1ccc(SCC(=O)NC2CCCC(C)C2C)c([N+](=O)[O-])c1 (stereo not given)	–	–	–	–
CCOCCCNCC(O)COc1c(Cl)cccc1Cl (stereo not given)	–	–	–	52
CCOc1cc(/C=C2\SC(=Nc3ccc(C(=O)O)cc3)N(C)C2=O)ccc1O	–	–	–	46
O=C(Nc1nc2ccccc2s1)c1ccccc1O	–	–	–	–
CCOc1cccc(/C=C2\NC(=S)N(C)C2=O)c1O	–	2.4	–	–
CC(C)NCC(O)COc1ccccc1 (stereo not given)	–	–	–	–
CCOc1cc(/C=C2/N=C(c3cccs3)OC2=O)ccc1OS(C)(=O)=O	–	–	–	–
c1ccc(CN2CCC(Nc3nc(N4CCC(N5CCOCC5)CC4)nc4c3ncn4-c3ccsc3)CC2)cc1	–	–	–	–
